Screening data: PubChem, National Center for Advancing Translational Sciences (NCATS)
HCMV inh = blocks human cytomegalovirus replication; hit rate 4.5% among 410,000; HFF cells, HCMV-luciferase reporter, 72 h; stronger effect = lower value; AID 1259415; activity change, negative = inhibition, % at 57.5 µM; in the data active means activity change below about -60%; inconclusive means no clear call, values can overlap the other calls; inactive means above about -39%
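Compounds were evaluated in HFFs infected with an HCMV luciferase reporter virus (MOI 1 PFU/cell). Luciferase in lysates collected 72 h post infection served as the replication measure.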
AmpC inh no detg = inhibitors of E. coli AmpC beta-lactamase without detergent; Potency, µM (highest dose often 57.1 µM), without a hit: at the highest dose activity change, negative = inhibition, most hits filed as inhibitors; P00811; hit rate 0.52% among 330,000; AmpC nitrocefin hydrolysis, absorbance 480 nm, 0.0001% Triton;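 further: potency means the concentration at half of the fitted maximal effect; plate controls were no compound for no effect and no enzyme for full effect; nearly all actives have a fitted effect of over 20% in size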
Target sequence (P00811 whole entry, looked up): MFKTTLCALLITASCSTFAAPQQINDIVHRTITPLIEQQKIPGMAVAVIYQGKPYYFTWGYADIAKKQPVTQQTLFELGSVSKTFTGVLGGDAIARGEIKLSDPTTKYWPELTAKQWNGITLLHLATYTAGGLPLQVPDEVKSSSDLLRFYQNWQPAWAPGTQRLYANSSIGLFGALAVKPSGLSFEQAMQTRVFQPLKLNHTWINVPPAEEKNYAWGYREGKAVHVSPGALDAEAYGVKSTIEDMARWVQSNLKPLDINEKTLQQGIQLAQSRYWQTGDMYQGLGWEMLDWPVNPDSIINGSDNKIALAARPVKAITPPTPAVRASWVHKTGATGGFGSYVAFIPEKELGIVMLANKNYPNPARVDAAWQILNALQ
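20 mM phosphate pH 7.0 + 0.01% (detergent screen) or 0.0001% Triton X-100; 5.3 nM AmpC reagent; cpd preinc 15 min RT; nitrocefin (800 uM stock) to start; A480 q20 s × 4 min; Activity was normalised to no-enzyme and no-compound control wells.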
AmpC inh detg = AmpC beta-lactamase inhibition with detergent present; P00811; AmpC hydrolysis of nitrocefin, absorbance 480 nm, 0.01% Triton; Potency, µM (titrated, usually from 114 µM), for the others: at the highest dose activity change, negative = inhibition, hits mostly inhibitors; hit rate 0.041% among 370,000;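 further: potency means the concentration at half of the fitted maximal effect; 0% = no-compound wells and -100% = no-enzyme wells; nearly all actives have a fitted effect of over 25% in size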
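AmpC (5.3 nM in the dispensed reagent) in 20 mM phosphate pH 7.0 with 0.01% (detergent screen) or 0.0001% Triton X-100 was preincubated with compounds for 15 min at room temperature. Nitrocefin was then added from an 800 uM solution, and hydrolysis was followed at 480 nm.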
HCV inhibitor = blocks hepatitis C virus | Huh7.5.1 HCVcc-Cre infection, luciferase reporter, 44 h | Potency, µM (series often up to 41.8 µM), without a hit: top-dose activity change, negative = inhibition, actives largely listed as inhibitors | hit rate 3.4% among 340,000; further: potency means the concentration at half of the fitted maximal effect
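Compounds are dispensed onto cells plated 4 h earlier at 1,000 per well, with HCVcc-Cre virus (about 0.5 moi) added next. Following 44 h of culture, luminescent signal is measured for 15 sec after 15 min with substrate at room temperature.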
FMDV inh = antivirals against foot and mouth disease virus | FMDV antiviral cell-based qHTS | Potency, µM (series often up to 57.9 µM), inactives show at the highest dose activity change, negative = inhibition, usual class: inhibitors | hit rate 1.2% among 410,000 | AID 1159524; calls by dose curve; tested in HEK293T cells; further: read-out not given here; potency means the concentration at half of the fitted maximal effect; nearly all actives have a fitted effect of over 45% in size
Active calls of the source: *; ? = inconclusive; . = no result shown. The list is not random: actives were taken first. Their share in the collection is about 7.3%. Unless noted, the call rests on the fitted dose curve; in most records, active means well fitted curve in the direction sought with a large enough effect; inconclusive means small, poorly fitted or top-dose-only effect, or another doubt; inactive means no such curve, though single readings can be large; an effect the other way counts as inactive or inconclusive. Unless noted, on the % scale 0 is the no-effect control and ±100 the full control effect.

SMILES	HCMV inh	AmpC inh no detg	AmpC inh detg	HCV inhibitor	FMDV inh
O=[N+]([O-])c1cccc2nc(-c3ccccc3)c(-c3ccccc3)nc12	-101*	-21%	-2%	-9%	?
COc1ccc(/C=C2\CCCC3C2=NN(C(=O)CSc2ncn[nH]2)C3c2ccc(OC)cc2)cc1 (centres undefined)	-23	6%	0%	13µM*	-30%
COc1ccc(-c2nn(-c3ccccc3)cc2C(=O)Nc2cccc(S(=O)(=O)NC3=NCCC3)c2)cc1	-11	79%	.	11µM*	29%
Cc1ccc(S(=O)(=O)N2CCC(C(=O)N3CCCC3C(=O)N[C@@H](CC(C)C)C(=O)NCC(N)=O)CC2)cc1 (some centres undefined)	14	4%	-15%	1µM*	-6%
COc1ccc(C2=Nn3c([n+](C)c4ccccc43)SC2)cc1	-81*	-1%	1%	2.2µM*	?
O=C(c1ccco1)N(Cc1cc2cc3c(cc2nc1N1CCOCC1)CCC3)CC1CCCO1 (centres undefined)	.	.	.	.	10%
Cc1c(N2C(=O)/C(=C3\C(=O)N(CC(=O)O)c4ccccc43)SC2=S)c(=O)n(-c2ccccc2)n1C	45	-18%	-5%	15%	25µM*
COc1cc(OC)c(NC(=O)N2CCc3c(sc4c3CCCC4)C2c2ccccc2)cc1Cl (centres undefined)	-19	.	-3%	.	-3%
COc1ccc(-c2nc3c(C(=O)NCCN(C)C)cccc3c3ccccc23)cc1	-34	.	.	?	-24%
CCOC(=O)C(C)Sc1nc(-c2cccs2)ccc1C#N (centres undefined)	47	-23%	7%	14µM*	-7%
O=C(Oc1cccc(Nc2ncnc3ccccc23)c1)c1cccnc1	1	-17%	7%	3%	-14%
CN(CC(=O)NCC1CCCCC1)S(=O)(=O)c1ccc(F)cc1	-63*	-3%	-8%	-2%	-4%
CNC(=O)/C(C#N)=C/c1cn(CC(=O)NCc2ccco2)c2ccccc12	-5	1%	-5%	-18%	-10%
COc1ccc(NS(=O)(=O)c2cc(NC(=O)c3cnc(C)cn3)ccc2N2CCCCC2)cc1	-74*	50%	-7%	?	71%
COc1ccc(NC(=O)c2c(NC(=O)CNCC(C)C)sc3c2CCC3)c(OC)c1	-4	-15%	0%	10µM*	-30%
CCc1cc(C(=O)OCC(=O)N2CCC(c3ccccc3)=N2)sc1C	-11	44%	-7%	-20%	-12%
O=C(CSc1nc2ncc(Br)cc2[nH]1)c1cccc([N+](=O)[O-])c1	-2	32µM*	?	-26%	8%
Cc1c(C=O)c2cc(OCc3ccccc3)ccc2n1C	110	32%	?	?	32%
COc1ccc(S(=O)(=O)N(C)c2ccc(C(=O)NCCC(C)C)cc2)cc1	39	-1%	-12%	-11%	-16%
CC1Sc2ccc(S(=O)(=O)N3CCC(C(=O)N(C)Cc4ccccc4)CC3)cc2NC1=O (centres undefined)	-64*	3%	0%	?	-42%
COc1ccc(Nc2nnc(-c3ccc(C)c(S(=O)(=O)N4CCN(C)CC4)c3)c3ccccc23)cc1	-99*	.	8%	.	2%
COc1ccc(C2=Nc3ccccc3N(C(=O)c3ccc(C)cc3)C2C(=O)NCc2ccccc2)cc1 (centres undefined)	-12	.	.	.	12%
COc1ccc(/[N+]([O-])=C/c2ccco2)cc1	111	-12%	-6%	?	17%
CCCCC(=O)N(C)c1c(CC)nc2c(OCC3CCCCC3)cccn12	-64*	.	.	.	0%
O=C(CSc1nc2ccc(F)cc2c(=O)n1-c1ccccc1)Nc1ccc2c(c1)CCC2	?	.	.	.	2%
COC(=O)CNC(=O)CSc1nc2sc(-c3ccccc3)cc2c(=O)n1-c1ccccc1	-20	.	.	-3%	-20%
